Bioassay records (PubChem BioAssay)
ABHD5 PLIN5 PPI: inhibitors of human ABHD5-perilipin-5 interaction | Split G. princeps luciferase complementation, luminescence, 4 h | inhibition, % at 4 µM | 360,000 compounds, 0.78% hits;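 active = inhibition above the mean inhibition across every tested compound plus 3 SD, cut at about 22% in these data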;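 also: 0% = DMSO only wells and the 100% control is not disclosed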
Target sequence (Q00G26 whole entry, looked up): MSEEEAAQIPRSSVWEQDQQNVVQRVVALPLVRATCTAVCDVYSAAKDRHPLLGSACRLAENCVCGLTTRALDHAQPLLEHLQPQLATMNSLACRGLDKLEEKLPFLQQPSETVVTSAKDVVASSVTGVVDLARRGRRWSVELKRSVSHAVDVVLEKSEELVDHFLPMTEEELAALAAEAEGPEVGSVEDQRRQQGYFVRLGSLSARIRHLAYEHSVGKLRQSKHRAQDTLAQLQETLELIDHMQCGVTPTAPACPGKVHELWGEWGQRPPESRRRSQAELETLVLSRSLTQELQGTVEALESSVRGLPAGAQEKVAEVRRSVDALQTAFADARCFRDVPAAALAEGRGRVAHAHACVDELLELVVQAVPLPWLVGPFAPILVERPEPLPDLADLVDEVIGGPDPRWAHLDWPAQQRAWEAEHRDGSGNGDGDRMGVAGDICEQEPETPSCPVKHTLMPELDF
Target sequence (Q8WTS1 whole entry, looked up): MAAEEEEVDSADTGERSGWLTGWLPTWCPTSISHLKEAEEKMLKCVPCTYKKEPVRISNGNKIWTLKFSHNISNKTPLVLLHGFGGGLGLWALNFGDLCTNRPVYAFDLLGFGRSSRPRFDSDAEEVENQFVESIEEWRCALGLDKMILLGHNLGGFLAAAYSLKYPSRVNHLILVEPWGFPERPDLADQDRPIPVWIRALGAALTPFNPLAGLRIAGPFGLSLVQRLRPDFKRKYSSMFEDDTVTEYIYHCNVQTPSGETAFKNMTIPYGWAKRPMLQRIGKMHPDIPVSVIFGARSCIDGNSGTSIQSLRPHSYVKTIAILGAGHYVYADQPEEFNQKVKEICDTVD
KKLEB tox: CF airway cell cytotoxicity counter-screen. KKLEB CF airway cells viability, ATPlite luminescence, overnight; stronger effect = lower value; cells stimulated with P. aeruginosa culture filtrate. activity change (cytotoxicity), % at 5 µM. 360,000 compounds, 0.36% hits. AID 602141;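 active = corrected activity change at or below -50% at 5 µM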
Peg3 promoter: reduces Peg3 promoter-driven luciferase expression in HeLa. HeLa PEG-Prom luciferase reporter, luminescence, overnight. inhibition, % at 20 µM. 360,000 compounds, 1.7% hits. AID 588405;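 active = inhibition of at least 50% at 20 µM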
HIF-2a inh: blocks HIF-2a reporter activity | inhibition, % at 18.8 µM | 360,000 compounds, 0.72% hits | 786-0 RCC cells HIF-2a reporter, luciferase luminescence, overnight | AID 624352;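 active = inhibition of the luminescence signal of 40% or more relative to plate controls, in a single-dose primary screen at 18.75 µM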
TRPM1 prom inh: MITF TRPM1 promoter inhibition in SK-MEL-5 cells | AID 488899 | 330,000 compounds, 0.83% hits | inhibition, % at 12.5 µM | SK-MEL-5 TRPM1 promoter luciferase, 24 h;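 active = mean inhibition across replicates of 60% or more, whatever share of single replicates reaches that level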
CF NFkB block: inhibitors of cystic fibrosis induced NF-kB. KKLEB NF-kB-GFP reporter, PAF-induced, GFP fluorescence overnight. inhibition, % at 5 µM. 360,000 compounds, 0.86% hits;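 active = at least 50% inhibition at 5 µM, scaled per plate between neutral and stimulator controls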;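 also: PAF is a Pseudomonas aeruginosa culture filtrate used as stimulus; plate controls were PAF-stimulated DMSO wells for no effect and unstimulated DMSO wells for full effect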
The depositor's hits bear a star; nt = not tested or not shown. An excerpt weighted towards active compounds, which were near 3.1% of everything screened.

SMILES | ABHD5 PLIN5 PPI | KKLEB tox | Peg3 promoter | HIF-2a inh | TRPM1 prom inh | CF NFkB block
CC1(c2ccccc2)O[C@@H]2C[C@H]3[C@@H]4CCC5=CC(=O)C=C[C@]5(C)[C@@]4(F)[C@@H](O)C[C@]3(C)[C@]2(C(=O)CO)O1 (some centres undefined) | -1.0 | 38.5 | 11.3 | 29.4 | -0.7 | 71.7*
COc1ccc(NC(=O)N(C)[C@H]2C[C@H]3c4[nH]c5ccccc5c4CCN3C[C@H]2[C@H](C)O)cc1 | 3.2 | -13.2 | -7.1 | -11.8 | nt | 25.5
CCc1nc2c(OCc3ccccc3C(=O)OC)cccn2c1N(C)C(=O)c1cccs1 | 5.4 | 15.5 | 12.9 | 10.0 | nt | -15.3
Cc1ccc(-c2nn(-c3ccccc3)cc2CNCc2ccccc2)cc1 | -6.3 | -15.7 | 52.9* | -15.9 | -3.8 | 10.6
O=C(COC(=O)/C(=C/c1cccs1)c1cccs1)NC(c1ccccc1)c1ccccc1 | -3.7 | -3.5 | 26.4 | 23.7 | 70.8* | 0.4
COc1ccnc(Oc2ccccc2)c1C(=O)N/C=N/OCc1ccccc1F | 3.2 | 0.5 | 25.3 | 22.8 | -4.2 | -30.6
Cc1ccc(NC(=O)CN(C)C(=O)c2cccc(S(=O)(=O)N3CCc4ccccc4C3)c2)cc1 | -6.0 | -9.0 | 8.4 | 4.9 | nt | 9.7
Cc1ccc(C(=S)N2CCN(Cc3ccccc3)CC2)cc1 | -7.0 | 2.4 | 12.4 | 6.2 | 9.1 | -12.2
NS(=O)(=O)c1ccc(CCNC(=O)C(=O)C2C(=O)Nc3ccccc32)cc1 (centres undefined) | -2.8 | 5.9 | 3.0 | 17.0 | 13.5 | -13.1
COc1ccc2[nH]c(=O)c(CN(CC3CCCO3)C(=O)Nc3ccc(F)cc3)cc2c1 (centres undefined) | 2.9 | -7.1 | 76.7* | 15.9 | 14.2 | -0.3
Cc1cc(S(=O)(=O)NC(=O)[C@H]2O[C@@H](n3cnc4c(N)ncnc43)[C@H](O)[C@@H]2O)ccc1Br | -3.2 | -9.1 | -0.2 | 11.9 | nt | -10.3
O=[N+]([O-])c1ccc2nc(-[n+]3c(-c4ccccc4)cc(-c4ccccc4)cc3-c3ccccc3)[nH]c2c1 | -7.4 | -16.6 | 32.2 | 16.1 | 31.5 | 23.3
CCc1nc(Nc2ccc(OC)c(OC)c2)c2nnn(Cc3ccccc3Cl)c2n1 | -2.4 | 2.3 | 24.8 | 12.5 | 71.2* | 10.7
CC(C)(C)C(=O)C1=C(O)C(=O)N(c2ccccc2)C1c1ccccc1 (centres undefined) | -4.7 | 1.9 | 3.0 | 21.0 | 13.0 | 17.9
COc1ccc(N2CC(C(=O)OCC(=O)Nc3cccc(C)c3)CC2=O)cc1 (centres undefined) | 1.3 | 10.6 | 4.4 | 3.1 | -2.0 | -3.3
Cc1ccc(C(=O)c2ccccc2C(=O)OCC(=O)Nc2cccc([N+](=O)[O-])c2)cc1 | -4.1 | 3.1 | -4.3 | -13.6 | -9.0 | 9.2
CC(C)(C)C(=O)Cn1c(=N)n(Cc2ccccc2)c2ccccc21 | -1.6 | -12.6 | 13.3 | 16.7 | -8.9 | 4.0
CC(=O)N(C(C)=O)c1ncc2c([nH]c3ccccc32)c1C#N | 3.5 | -44.5 | 33.9 | -19.9 | 34.5 | 89.5*
C#CCCc1ccccc1/C=[N+](/C)[O-] | -8.7 | 3.4 | -19.9 | -72.2 | 65.5* | -15.8
CN(C)CCNC(=O)C(=O)c1c(-c2ccccc2)cc2ccccn12 | -1.4 | -22.0 | -6.0 | 3.7 | 3.0 | -8.0
O=C(NCc1cccc(C(F)(F)F)c1)c1ccc2nc([C@H]3C[C@H](O)[C@@H](CO)O3)[nH]c2c1 | 6.7 | 17.6 | 1.1 | -11.6 | nt | -14.1
CC(C)=CC(O)C/C(C)=C/COc1ccc2ccc(=O)oc2c1 (centres undefined) | -6.4 | 7.0 | 93.6* | -2.5 | 56.3 | 13.8
COc1cccc(/C(O)=C/c2nc3ccc(C(=O)NCCc4ccc(Cl)cc4)cc3[nH]c2=O)c1 | 4.5 | -28.0 | 55.5* | 4.8 | 44.8 | 5.3
S=C(NNc1ccnc2cc(Cl)ccc12)Nc1ccc(Cl)cc1Cl | -17.5 | 11.9 | 52.3* | -20.5 | 64.5* | -34.1
C#CCOCCOCCOCCNc1nc(N2CCN(C(=O)CCCCCCCCCCNC(=O)[C@H]([C@@H](C)CC)n3cc(CCCCCN)nn3)CC2)nc(N2CCN(C(=O)CCCCCCCCCCNC(=O)[C@H](CO)n3cc(CCCCCN)nn3)CC2)n1 | 39.4* | -6.5 | 99.3* | -3.1 | 81.6* | -21.6
SMILES | ABHD5 PLIN5 PPI | KKLEB tox | Peg3 promoter | HIF-2a inh | TRPM1 prom inh | CF NFkB block
C=CCNc1sc(C(=O)c2ccc(C)cc2)c(N)c1C#N | 9.6 | -14.2 | -9.9 | -8.6 | 4.5 | 15.6
CCCCCCCCO | 4.7 | 0.3 | -14.8 | -0.1 | 0.3 | 8.2
CC[n+]1c(/C=C/c2ccc(OC)c(OC)c2)ccc2ccccc21 | 13.8 | -5.3 | -295.0 | -199.0 | -73.6 | -9.8
Cc1ccc(NC(=O)c2cc(C)n(-c3cccc(C)c3)c2C)cc1 | -10.8 | -15.7 | -243.3 | -204.9 | -21.2 | -5.0
CC(=O)Nc1cccc(C(=O)/C=C/c2cccs2)c1 | 22.4* | -10.3 | -134.9 | -74.3 | -10.1 | -6.5
O=C(CCCn1cnc([N+](=O)[O-])n1)Nc1ccc(Cl)c(Cl)c1 | 27.8* | -8.7 | 23.2 | -30.4 | 9.5 | 14.6
C[C@H](CO)N1C[C@H](C)[C@@H](CN(C)Cc2ccc(-c3ccccc3)cc2)Oc2c(NS(=O)(=O)c3cn(C)cn3)cccc2C1=O | 8.4 | -3.8 | -4.9 | 9.1 | 4.7 | 7.3
CN(C)S(=O)(=O)c1cccc(-c2nn(-c3ccccc3)cc2/C=C(\C#N)c2nc3ccccc3[nH]2)c1 | -6.9 | -24.9 | 2.5 | 19.1 | -0.3 | 1.2
FC(F)(F)c1cc(-c2ccccc2)nc(N2CCCCCC2)n1 | 1.3 | 11.3 | 12.0 | 5.1 | 2.6 | 1.8
COc1cc([C@@H]2c3cc4c(cc3[C@@H](O)[C@H]3COC(=O)[C@H]23)OCO4)cc(OC)c1O[Si](C)(C)C(C)(C)C | 2.0 | 5.1 | 38.9 | 3.0 | 25.0 | 24.2
Nc1ccc(C(=O)NN2C(=O)[C@H](Cl)C2c2ccc(Cl)cc2)cc1 (some centres undefined) | -3.0 | -78.9* | 102.0* | 10.9 | 80.5* | 90.9*
Cc1ccccc1OCC(=O)N=Nc1c(O)n(C)c2ccccc12 | -0.7 | 14.9 | -64.8 | -64.3 | -12.2 | -22.5
O=C(OCn1ncc(Br)c(Br)c1=O)c1ccccc1Cl | 10.0 | -96.2* | 106.1* | 92.2* | 88.8* | 91.4*
CSc1ccc(Cl)c(C(=O)OCC(=O)Nc2ccccc2OC(F)F)c1 | -7.2 | -8.7 | -3.0 | 13.2 | 3.7 | -7.1
O=C(O)Cn1cc(F)c(=O)[nH]c1=O | -1.0 | 7.3 | 4.3 | 0.6 | nt | -26.8
NC(c1csc(NC(=O)Nc2cccc(Cl)c2)n1)C1CCCCC1 (centres undefined) | -3.5 | -12.1 | 91.9* | 5.4 | nt | 32.5
C/[N+]([O-])=C\c1coc2ccccc2c1=O | 6.9 | 0.6 | 6.1 | 3.6 | 10.2 | 4.9
Cc1cc(C)c2c(=O)n3c(nc2c1)C(Cc1ccccc1)NC(=O)c1cc2ccccc2cc1-3 (centres undefined) | -1.3 | -63.2* | -1.6 | -5.5 | nt | 73.6*
CCCCCC(O)CCCC(=O)O (centres undefined) | -8.4 | 9.6 | 6.1 | 11.4 | -6.3 | -13.0
CN(C)CCNS(=O)(=O)c1ccc(N2CCN(c3ccc(F)cc3)CC2)c([N+](=O)[O-])c1 | 20.6 | -15.4 | 62.7* | 11.1 | 8.0 | 15.2
CCc1nc(Nc2cccc(O)c2)c2oc3ccccc3c2n1 | -3.3 | 4.9 | 57.0* | 10.2 | -7.2 | 11.7
COc1ccccc1C(=O)N1CCN(Cc2ccc3c(c2)OCO3)CC1 | -1.2 | -9.2 | -91.0 | 29.0 | 6.0 | 15.3
